Experiment [1] is described as follows: High-throughput drug toxicity screening in the BPDCN cell line Gen2.2 (AID 1224824; call rule not given here). Particulars: Gen2.2 BPDCN cells; at 45.8 µM (top of the series) unless noted. The gist of the method: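 Gen2.2 cells (500/well) in phenol red-free RPMI with 10% FBS were exposed to compounds for 48 h at 37 °C, 5% CO2. Viability was read by CellTiter-Glo luminescence and normalized to DMSO (100%) and 9.2 uM bortezomib (0%).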

A short description of experiment [2]: High-throughput drug toxicity screening in the BPDCN cell line Cal-1 (AID 1224825; call rule not given here). Particulars: Cal-1 BPDCN cell viability, qHTS; at 45.8 µM (top of the series) unless noted. The gist of the method:
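Percent activity derived from CellTiter-Glo luminescence, scaling DMSO to 100% and 9.2 uM final bortezomib to 0%. BPDCN Cal-1 cells (500/well, RPMI plus 10% FBS) incubated with compounds 48 hours at 37C before reading.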
For orientation: qHTS replaces the single test concentration by a dilution series.

A short description of experiment [3]: qHTS assay for measurement of the activity of small molecule inhibitors on Zika virus induced Caspase-3 activity in human iPSC derived neural progenitor cells (hNPCs) (AID 1224857). Note: % of control where 0% means no effect; nearly all actives have a fitted effect of over 65% in size. The procedure, abridged: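 Caspase-3/7 induction by a 6-hour ZIKV infection was quantified with a luminescent Caspase-Glo 3/7 reagent incubated 30 minutes at room temperature. Compounds were preincubated with hNPCs for 1 hour; inhibition was calculated against uninfected and infected control wells.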

A short description of experiment [4]: qHTS assay for measurement of the activity of small molecule inhibitors on Zika virus induced Caspase-3 activity in human astrocytoma cells (AID 1224859).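 Note: plate controls were ZIKV-infected untreated cells for no effect and uninfected cells for full effect.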 The procedure, abridged:
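In SNB-19 cells plated at 250 cells/well and grown 16-20 h, compounds were applied 1 h before ZIKV (2 FFU/cell). Six hours later caspase-3/7 luminescence was recorded.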

Experiment [5] is described as follows: qHTS Screen of the MIPE 4.0 Collection Against Ewings Sarcoma (RDES) (AID 1259252). Note: nearly all actives have a fitted effect of over 35% in size. Note: potency is the fitted concentration of half-maximal effect. The procedure, abridged: (§1)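 After a 4 h attachment period in RPMI/5% FBS, cells were pin-dosed with test compounds; DMSO served as negative and 9.2 uM bortezomib (final) as positive control. Luminescent CellTiter-Glo signal at 48 h defined viability.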
The nature of experiment [6]: qHTS Screen of the MIPE 4.0 Collection Against Ewings Sarcoma (EW8) (AID 1259255).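 For viability: 100% = DMSO-treated cells and 0% = medium-only wells without cells.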 Note: nearly all actives have a fitted effect of over 35% in size. Note: potency is the fitted concentration of half-maximal effect. The procedure, abridged: as §1
Experiment [7] is described as follows: Identifying Small Molecule Inhibitors of Pancreatic Cancer Stem Cells (SN12C, Adherent) (AID 1259358).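 Note: cell survival measured after 48 h of compound exposure.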 The procedure, abridged:
(§2)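 Adherent (2D) versus sphere (3D) formats; spheres generated 14 d in SCM beforehand. Compound transferred by pin tool after 4 h, 48 h incubation, CellTiter-Glo endpoint.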

Experiment [8] can be described thus: Identifying Small Molecule Inhibitors of Pancreatic Cancer Stem Cells (SN12C, Spheroid) (AID 1259360).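 For viability (% of control): 100% = DMSO-treated cells and 0% = wells without cells.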 Note: potency is the fitted concentration of half-maximal effect. The settings on record: Potency: SN12C spheroid viability. The gist of the method: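 Viability is scored by CellTiter-Glo luminescence 48 h after dosing, expressed as percent activity against vehicle and no-cell references. Spheroid formats rely on cells cultured 14 days in stem cell media beforehand.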

Experiment [9] is described as follows: P-glycoprotein substrates identified in KB-8-5-11 adenocarcinoma cell line, qHTS therapeutic library screen (AID 1346987). Note: nearly all actives have a fitted effect of over 65% in size. Note: potency is the fitted concentration of half-maximal effect. The procedure, abridged: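 Luminescence from CellTiter-Glo, read 5 min after addition, quantified survival of KB-8-5-11 (P-gp-overexpressing) cells exposed to compounds for 72 h. AC50 was derived from concentration-response curves.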
Experiment [10] can be described thus: qHTS Screen of the MIPE 4.0 Collection Against Ewings Sarcoma (TC32) (AID 1259256). Note: nearly all actives have a fitted effect of over 45% in size. Note: potency is the fitted concentration of half-maximal effect. The gist of the method:
as §1

Experiment [11] can be described thus: Identifying Small Molecule Inhibitors of Pancreatic Cancer Stem Cells (A278, Adherent) (AID 1259361).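 For viability (% of control): 100% = DMSO-treated cells and 0% = cell-free media-only wells.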 Note: nearly all actives have a fitted effect of over 35% in size. The gist of the method: as §2
Experiment [12] can be described thus: Identifying Small Molecule Inhibitors of Pancreatic Cancer Stem Cells (Panc1, Adherent) (AID 1259362).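 Note: compound exposure lasted 48 h before the viability read; plate controls were DMSO-treated cells for no effect and cell-free media wells for full effect.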 The settings on record: Potency: viability. The gist of the method:
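Endpoint: ATP-based luminescence, 48 h drug exposure. Bortezomib at 9.2 uM final as full-kill control; DMSO vehicle as negative control; activity normalized between vehicle and cell-free wells.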

Experiment [13] is described as follows: P-glycoprotein substrates identified in KB-3-1 adenocarcinoma cell line, qHTS therapeutic library screen (AID 1346986). Note: nearly all actives have a fitted effect of over 60% in size.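 Note: potency is the fitted concentration of half-maximal effect; potency is for cytotoxicity meaning loss of cell viability.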 The gist of the method:
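Viability read by CellTiter-Glo after 72 h compound exposure in dose-response of KB-3-1 and KB-8-5-11 (P-gp-high) cells. Hits needed AC50 < 10 uM, >50% maximum response and curve class -1.1 to -2.4. Cherry-picks retested ± tariquidar, including pcDNA/MDR-19 HEK-293 pair.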

A short description of experiment [14]: qHTS Screen of the MIPE 4.0 Collection Against Ewings Sarcoma (TC71) (AID 1259253).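 Note: 100% = DMSO-treated cells and 0% = medium-only wells without cells; nearly all actives have a fitted effect of over 40% in size.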 The gist of the method: as §1
Experiment [15] can be described thus: qHTS assay to identify small molecule inhibitors of chordoma cells - UCH-1 (AID 1259355). Note: % is set by controls: 0 for no effect and ±100 for the full control effect; nearly all actives have a fitted effect of over 55% in size. The procedure, abridged:
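800 cells/well, overnight attach; compounds pinned at 15 concs, then auranofin/camptothecin/doxorubicin/rubitecan/topotecan combo added; 48hr 37 C, 5% CO2; CellTiter-Glo, 30min RT, luminescence.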

Experiment [16] can be described thus: qHTS assay to identify small molecule inhibitors of chordoma cells - UCH-2 (AID 1259356). Note: % is set by controls: 0 for no effect and ±100 for the full control effect.
Experiment [17] in a line: Natriuretic polypeptide receptor (hNpr1) antagonism - Pilot counterscreen GloSensor control cell line (AID 1347045; calls by dose curve; note: % is set by controls: 0 for no effect and ±100 for the full control effect). The procedure, abridged:
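Cells were first seeded and incubated overnight at 37C, then loaded with 2% GloSensor substrate for 2 h. Compounds were added for 30 min at room temperature, followed by a baseline read, 50 uM SNP and a final read after 20 min.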
A general note: A counterscreen serves to expose hits that act by an unwanted route or on another target.

Experiment [18] in a line: Identifying Small Molecule Inhibitors of Pancreatic Cancer Stem Cells (Panc1, Spheroid) (AID 1259359).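 Note: potency is the fitted concentration of half-maximal effect; compound exposure lasted 48 h before reading.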 The procedure, abridged:
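Monolayer and spheroid cultures are compared. Spheroids form over 14 days in stem cell medium on hydrogel-coated low-attachment plates, then are exposed to compound for 48 h before CellTiter-Glo luminescence.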

The structures appear in SMILES notation. Results filed as inconclusive are left out. Activity calls are given as the source filed them. Unless noted, calls come from the whole dose curve; as a rule, active = well fitted curve in the direction sought with a large enough effect; inconclusive = small, poorly fitted or top-dose-only effect, or another doubt; inactive = no such curve, though single readings can be large; an effect the other way counts as inactive or inconclusive.

For the molecule `CS(=O)(=O)Oc1ccc2c(NC(N)=O)c(C(=O)c3ccc(Cl)cc3Cl)oc2c1`, in experiment [1], the cell viability, % of control (lower = more cytotoxic) is 153%. Moreover, the viability (% of control) in [2] came to 13.2%. Also, the Potency result in experiment [3], in [4], in experiment [7], in experiment [8] and in experiment [9] was “inactive” in each case. Further, the Potency was 11.8 µM (active) in [5] and 23.5 µM (active) in experiment [6].
Turning to `CCN(c1ccccc1)c1cc(NC)[n+](C)c(C)n1`, the cell viability, % of control (lower = more cytotoxic) in [1] was found to be 138%. Also, the viability (% of control) in experiment [2] came to 119%. The Potency entry in experiment [3], in experiment [6], in experiment [7], in experiment [8], in [12] and in experiment [9] was “inactive” throughout. For the same molecule, the results for the Potency in experiment [5] and in experiment [10] were 7.43 µM (active) and 16.6 µM (active), respectively. Besides, the IC50 (viability decrease) entry in experiment [11] was “inactive”.
Take `Cc1cnc(Nc2ccc(OCCN3CCCC3)cc2)nc1Nc1cccc(S(=O)(=O)NC(C)(C)C)c1`: the cell viability, % of control (lower = more cytotoxic) in experiment [1] is 112%. Moreover, the viability (% of control) in [2] came out at 72.4%. For the same molecule, the Potency entry in experiment [3], in experiment [4], in [5], in [6], in [7] and in [8] was “inactive” each time. Besides, the Potency result in experiment [9] is “inactive”. For the same molecule, the IC50 (viability decrease) entry in experiment [11] is “inactive”.
In the case of `Cc1cc(SCc2sc(-c3ccc(C(F)(F)F)cc3)nc2C)ccc1OCC(=O)O`, the cell viability, % of control (lower = more cytotoxic) in [1] amounted to 101%. The viability (% of control) in experiment [2] came out at 114%. Moreover, the Potency entry in experiment [3], in [4], in [5], in [7], in experiment [8] and in experiment [13] was “inactive” throughout. Moreover, in experiment [9], the Potency entry was “inactive”. In addition, in experiment [10], the Potency was 5.26 µM (active).
For `CNCc1ccc(-c2[nH]c3cc(F)cc4c3c2CCNC4=O)cc1`, the cell viability, % of control (lower = more cytotoxic) in experiment [1] was 80.5%. The viability (% of control) in [2] worked out at 15.1%. Further, the Potency entry in [3], in [4], in experiment [12] and in [9] was “inactive” in each case. Also, the Potency in experiment [10] is 16.6 µM (active). The IC50 (viability decrease) in [11] is 20.9 µM (active).
Turning to `COc1cc(Nc2ncc3c(n2)-c2ccc(Cl)cc2C(c2c(F)cccc2OC)=NC3)ccc1C(=O)O`, the cell viability, % of control (lower = more cytotoxic) in [1] amounted to 24.8%. Moreover, the viability (% of control) in experiment [2] worked out at 28.7%. For the same molecule, the Potency entry in experiment [3], in experiment [4] and in experiment [8] was “inactive” each time. Further, the Potency is 0.0743 µM (active) in experiment [6], 0.059 µM (active) in [10], 0.103 µM (active) in [13] and 0.0833 µM (active) in [9].
In the case of `CCOc1cc(C(=O)Nc2ccc(Cl)c(-c3nc4ccccc4[nH]3)c2)cc(OCC)c1OCC`, the cell viability, % of control (lower = more cytotoxic) in [1] is 0.788%. Besides, the viability (% of control) in experiment [2] amounted to 43.8%. Besides, the Potency result in experiment [3], in experiment [4], in [7], in experiment [8] and in experiment [12] was “inactive” in each case. For the same molecule, the figures for the Potency in experiment [5] and in experiment [10] were 14.8 µM (active) and 20.9 µM (active), respectively. Also, the IC50 (viability decrease) entry in [11] is “inactive”.
Regarding `OC(CCN1CCCCC1)(c1ccccc1)C1CC2C=CC1C2` (configuration not stated), in [1], the cell viability, % of control (lower = more cytotoxic) is 127%. Also, the viability (% of control) in experiment [2] came out at 107%. Moreover, the Potency entry in [3], in [5], in experiment [14], in experiment [6], in experiment [10] and in experiment [15] was “inactive” throughout. The Potency result in experiment [13] and in experiment [9] was “inactive” throughout. Besides, the call in experiment [16] and in experiment [17] was inactive.
Turning to `O=C(C=Cc1ccc(/C=C/C(=O)Nc2ccc(C3=NCCN3)cc2)cc1)Nc1ccc(C2=NCCN2)cc1`, the cell viability, % of control (lower = more cytotoxic) in experiment [1] turned out to be 203%. Moreover, the viability (% of control) in [2] is 104%. Moreover, the Potency result in experiment [3], in experiment [5], in experiment [6], in [10], in [7] and in [8] was “inactive” in each case. In addition, the Potency entry in [13] and in experiment [9] was “inactive” throughout. Besides, the IC50 (viability decrease) entry in [11] was “inactive”.
Consider `COc1cc(Oc2ccnc3cc(OC)c(OC)cc23)ccc1NC(=O)NC(C)c1nccs1` (configuration not stated), for which the cell viability, % of control (lower = more cytotoxic) in experiment [1] was determined as 98.9%. Besides, the viability (% of control) in experiment [2] was 32.2%. The Potency entry in [3], in experiment [4] and in experiment [9] was “inactive” in each case.
As for `CN(C)c1ccc(C2Nc3ccc4ccccc4c3C3=C2C(=O)CC(C)(C)C3)cc1Br` (configuration not stated), in experiment [1], the cell viability, % of control (lower = more cytotoxic) was determined as 119%. Further, the viability (% of control) in [2] worked out at 111%. In addition, the Potency entry in [3], in [4], in experiment [6], in [7], in experiment [8] and in experiment [9] was “inactive” in each case. Moreover, the Potency in experiment [10] is 16.6 µM (active).
As for `CN[C@@H](C)C(=O)N[C@H]1CCCC[C@H]2CC[C@@H](C(=O)N[C@@H](c3ccccc3)c3cn(CCCCc4ccc(CCCCn5cc([C@@H](NC(=O)[C@@H]6CC[C@@H]7CCCC[C@H](NC(=O)[C@H](C)NC)C(=O)N76)c6ccccc6)nn5)cc4)nn3)N2C1=O`, in [1], the cell viability, % of control (lower = more cytotoxic) came out at 28%. In experiment [2], the viability (% of control) is 1.94%. For the same molecule, the Potency entry in [3], in experiment [4], in experiment [7], in experiment [8] and in experiment [9] was “inactive” in each case. For the same molecule, the values for the Potency in experiment [6] and in experiment [10] were 26.4 µM (active) and 18.7 µM (active), respectively.
With `CCC(=O)N[C@H]1CC[C@H](C(=O)N(C)c2ccc(-c3nc4ccccc4o3)cc2)C1`, the cell viability, % of control (lower = more cytotoxic) in experiment [1] was 198%. Also, the viability (% of control) in [2] was found to be 92.1%. Further, the Potency result in experiment [3] and in experiment [4] was “inactive” each time. Moreover, the Potency was 3.72 µM (active) in [18] and 18.7 µM (active) in experiment [8].
`COc1c(Cl)cc2c([nH]c3cnccc32)c1NC(=O)c1cccnc1C`: the cell viability, % of control (lower = more cytotoxic) in experiment [1] was 41.9%. The viability (% of control) in experiment [2] was determined as 77.1%. Besides, the Potency result in experiment [3], in experiment [4], in experiment [7], in experiment [13] and in experiment [9] was “inactive” in each case. The Potency in [5] was 0.59 µM (active). Moreover, the IC50 (viability decrease) result in experiment [11] was “inactive”.
On to `CS(=O)(=O)c1ccc(C(=O)Nc2ccc(Cl)c(-c3ccccn3)c2)c(Cl)c1`, for which the cell viability, % of control (lower = more cytotoxic) in [1] was 312%. For the same molecule, the viability (% of control) in experiment [2] turned out to be 65.3%. Moreover, the Potency result in experiment [3], in [5], in experiment [6], in experiment [10], in experiment [7] and in [8] was “inactive” in each case. The Potency result in [9] is “inactive”.
